Measured values reported in the supplement of paper PMC6555819.

test system: PXR homodimer (NR concentration 270 nM); test: PBM binding z-score (relative to random genomic background probes); higher = stronger binding; sequences stand for … in GC…GCGATTGACAGCGTAGAATGAAGG
Summary of the method: (§1)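 The probes on custom Agilent 4×180K protein-binding microarrays were double-stranded, with 34-nt variable regions bearing direct-repeat seeds, single-nucleotide variants, half-site ablations and random human genomic background sequences. Incubation lasted 1 h with ligand-free nuclear receptor dimers in PBS pH 7.4, 2% milk, 0.02% Triton X-100, 1 mM DTT, 0.2 mg/mL BSA and 0.4 mg/ml salmon testes DNA. Antibodies against each partner (one per run) detected bound dimers, and fluorescence scans were regression-normalized. Binding z-scores take the random background probes as reference.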

| Sequence | PBM binding z-score |
| --- | --- |
| TAGACTAGGTCATTCAGGGGCCAGTATAGAAAGC | 0.176 |
| TGTGCTAGGTCAGTTGGTCAGCTAACGAGCTGCC | -0.625 |
| TTACCACGGTGAAGGTCGTTGATCCCTCTGTAGA | 0.169 |
| TTACCAAGGTGAGCTGAGGTCGTTCATCCAACTC | 0.906 |
| ATCGGAAGGTCGACGAGGTGAGTATACACCGTTT | -0.0622 |
| CCAGACAGGTGAAAGGTAACTTAGTCTGGTACGC | -0.035 |
| AGTCAAAGTTCAGGGCGAGGTAACGTAAAGCACG | 1.1 |
| TCTGGTTGGTCACGGAGGTCACACACGACGGGTA | 2.06 |
| TTACCAAGGTTAAGGTCGTTGATCCCTCTGTAGA | 1.3 |
| CCTCGGAGGACAAGAGGAGGTCAGAGCTGCCAGA | -0.0509 |
| GCTTACGGGTCAAAGGATATAGCATGAATAGAAT | -0.166 |
| CGTCCAAGGTAAAAGGTCAGTGAAGAGATGACGG | 0.564 |
| CGTCCAAGGTCAGGGTCAGTGAAAGAGACTCGAA | 0.71 |
| ATCTCTAGGTAAAGTTCGGTGAAAGATCGATAGA | 0.941 |
| CAAACTAGGTCGAGGTCAAAGTCGGTTTGTGCCA | 2.29 |
| CCTAACGGGTCACGAGGTTATAGCACGACGAGCG | 0.408 |
| CAAACTAGGTCACGAAAGGCCAAAGTCGAATGAC | 0.402 |
| CGTGCAAGGTCAATGCTAGGTCAGTGAAAGCATT | 0.967 |
| CCTACTGGGCCATTCAGAGGTCATTGAGCATATG | 2.54 |
| ATACCAAGGTGATGGTGAGGTCGTTGATACTAAC | 1.55 |

| Sequence | PBM binding z-score |
| --- | --- |
| CCTTACGGGTCACGAGGTTACAGCACGACGAGCG | 0.46 |
| GATACAGGGTCAGCTAGAGGCCAGAGTATGGAAA | -0.262 |
| TGAATGAGGTTAAAGATCAGGGACCGTGGCGTCG | -0.23 |
| CAAACTTGGTCACGAAAGGTCAAAGTCGAATGAC | 1.66 |
| GGAACGAGGGCAAAGTTGATTGCATCTGTCGACG | 0.179 |
| CCTCGGAGGACAGAAGGTCAGAGCGGTCCGCTTT | -0.289 |
| CAGCCTCGGTCAGGGCCAGTATAGGAGGAACGTT | -0.661 |
| TCGAGTAGGTTAGTCGAGGCATTCAGCCAACATA | -0.481 |
| CGTCCAATGTCATAGGAGGTCAGTGAAGACAGAT | 0.941 |
| GCTGCTTGGTCAGGTTGGTCAGCTAACGGGTACG | -0.597 |
| GCAGACAGGTGAAGCGCAGGTAACTCAGGGTGGC | -0.646 |
| GCTAGCAGGCCATTTGGGTCCCTCAATGACGGGC | -1.15 |
| ATCTCTAGGTTACCAAGTTCAGTGAATGCCGAAC | 4.37 |
| CGTCCAAGGTCAATGCTAAGTCAGTGAAAGCATT | 0.823 |
| ATCGAAAGGTCTAGGTGAGTATAGAGAAAGGGAA | 0.272 |
| CATACAGGGTCAGCTTGGCCAGAGTAGGGACGGC | -0.3 |
| CCTACTGGGCTACGAAAGGTCATTGATTCAGTGA | 1.74 |
| ATATGTAGGTTGCATCCGGGTCATTCAGGCTATG | 1.85 |
| TAGCCTAGGTCATTCAAGGGCCAGTATAGAAAGC | 0.325 |
| AGAATGAGGATACCAAAGATCAGGGAAACGCTTG | -0.0472 |

test system: RARa:RXR (NR concentration 270 nM, RXRa partner concentration 90 nM); test: as above
Summary of the method: as §1

| Sequence | PBM binding z-score |
| --- | --- |
| TAGACTAGGTCATTCAGGGGCCAGTATAGAAAGC | 3.32 |
| TGTGCTAGGTCAGTTGGTCAGCTAACGAGCTGCC | 0.36 |
| TTACCACGGTGAAGGTCGTTGATCCCTCTGTAGA | 1.59 |
| TTACCAAGGTGAGCTGAGGTCGTTCATCCAACTC | 1.82 |
| ATCGGAAGGTCGACGAGGTGAGTATACACCGTTT | 1.66 |
| CCAGACAGGTGAAAGGTAACTTAGTCTGGTACGC | 1.59 |
| AGTCAAAGTTCAGGGCGAGGTAACGTAAAGCACG | 2.93 |
| TCTGGTTGGTCACGGAGGTCACACACGACGGGTA | 4.93 |
| TTACCAAGGTTAAGGTCGTTGATCCCTCTGTAGA | 3.04 |
| CCTCGGAGGACAAGAGGAGGTCAGAGCTGCCAGA | 1.94 |
| GCTTACGGGTCAAAGGATATAGCATGAATAGAAT | 3.94 |
| CGTCCAAGGTAAAAGGTCAGTGAAGAGATGACGG | 5.16 |
| CGTCCAAGGTCAGGGTCAGTGAAAGAGACTCGAA | 4.22 |
| ATCTCTAGGTAAAGTTCGGTGAAAGATCGATAGA | 0.644 |
| CAAACTAGGTCGAGGTCAAAGTCGGTTTGTGCCA | 4.71 |
| CCTAACGGGTCACGAGGTTATAGCACGACGAGCG | 5.55 |
| CAAACTAGGTCACGAAAGGCCAAAGTCGAATGAC | 3.68 |
| CGTGCAAGGTCAATGCTAGGTCAGTGAAAGCATT | 6.46 |
| CCTACTGGGCCATTCAGAGGTCATTGAGCATATG | 4.74 |
| ATACCAAGGTGATGGTGAGGTCGTTGATACTAAC | 1.47 |

| Sequence | PBM binding z-score |
| --- | --- |
| CCTTACGGGTCACGAGGTTACAGCACGACGAGCG | 6.67 |
| GATACAGGGTCAGCTAGAGGCCAGAGTATGGAAA | 4.85 |
| TGAATGAGGTTAAAGATCAGGGACCGTGGCGTCG | 2.91 |
| CAAACTTGGTCACGAAAGGTCAAAGTCGAATGAC | 6.77 |
| GGAACGAGGGCAAAGTTGATTGCATCTGTCGACG | 1.39 |
| CCTCGGAGGACAGAAGGTCAGAGCGGTCCGCTTT | 1.91 |
| CAGCCTCGGTCAGGGCCAGTATAGGAGGAACGTT | -0.746 |
| TCGAGTAGGTTAGTCGAGGCATTCAGCCAACATA | 0.0963 |
| CGTCCAATGTCATAGGAGGTCAGTGAAGACAGAT | 2.69 |
| GCTGCTTGGTCAGGTTGGTCAGCTAACGGGTACG | -0.108 |
| GCAGACAGGTGAAGCGCAGGTAACTCAGGGTGGC | -0.125 |
| GCTAGCAGGCCATTTGGGTCCCTCAATGACGGGC | -0.731 |
| ATCTCTAGGTTACCAAGTTCAGTGAATGCCGAAC | 1.46 |
| CGTCCAAGGTCAATGCTAAGTCAGTGAAAGCATT | 4.32 |
| ATCGAAAGGTCTAGGTGAGTATAGAGAAAGGGAA | 0.406 |
| CATACAGGGTCAGCTTGGCCAGAGTAGGGACGGC | 2.93 |
| CCTACTGGGCTACGAAAGGTCATTGATTCAGTGA | 5.44 |
| ATATGTAGGTTGCATCCGGGTCATTCAGGCTATG | 2.73 |
| TAGCCTAGGTCATTCAAGGGCCAGTATAGAAAGC | 2.93 |
| AGAATGAGGATACCAAAGATCAGGGAAACGCTTG | -0.216 |
